In the supplement of paper PMC10849652:
About 8,800 targets were measured; listed, in parts, are those with a hit and a random draw of the rest. About 0.5% of all pairs of compound and target were hits. A number with no mark means an inactive call.

Tests used:
Test in all cases: log2 fold change, soluble protein after heating vs DMSO (PISA); higher = thermal stabilisation; K562 lysate, 10 uM; active = over 0.2 and 3.5 SD of the protein, either way, in both replicates (recomputed)
vemurafenib = compound: CCCS(=O)(=O)Nc1ccc(F)c(C(=O)c2c[nH]c3ncc(-c4ccc(Cl)cc4)cc23)c1F [vemurafenib]
How it was run: (§1)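 Values give the log-two fold change in thermal stability against solvent controls, from duplicates. Crude K562 extract at 1 mg/mL protein, made by dounce homogenisation in PBS pH 7.4 with 1 mM MgCl2, was treated with 10 μM compound for 30 min. After 3 min heating across 48°C-58°C, aliquots were pooled, adjusted to 0.5% NP-40 at 4°C and centrifuged at 21,000xg for 90 min. The supernatant was measured by TMTpro 16plex LC-MS/MS with channel sums equalised.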

[1] = compound: CCCS(=O)(=O)Nc1ccc(F)c(C(=O)c2c[nH]c3ncc(Cl)cc23)c1F
How it was run: as §1

barasertib = compound: CCN(CCCOc1ccc2c(Nc3cc(CC(=O)Nc4cccc(F)c4)[nH]n3)ncnc2c1)CCOP(=O)(O)O [barasertib]
How it was run: as §1

[2] = compound: CC[C@@H]1C(=O)N(C)c2cnc(Nc3ccc(C(=O)NC4CCN(C)CC4)cc3OC)nc2N1C1CCCC1
How it was run: as §1

volasertib = compound: CC[C@@H]1C(=O)N(C)c2cnc(Nc3ccc(C(=O)N[C@H]4CC[C@H](N5CCN(CC6CC6)CC5)CC4)cc3OC)nc2N1C(C)C [volasertib]
How it was run: as §1

[3] = compound: CCn1c(C(=O)N(C2CC2)C2CC2)cc2c3c(ncn3C)c(Nc3cc(C)n(C)n3)nc21
How it was run: as §1

[4] = compound: CCn1cc(-c2ccnc3[nH]c(-c4cccc(CN(C)C)c4)cc23)c(-c2ccc(NC(=O)N(C)C)cc2)n1
How it was run: as §1

[5] = compound: CN1CCC(CNc2ccc3ncc(-c4cccc(OC(F)(F)F)c4)n3n2)CC1
How it was run: as §1

saracatinib = compound: CN1CCN(CCOc2cc(OC3CCOCC3)c3c(Nc4c(Cl)ccc5c4OCO5)ncnc3c2)CC1 [saracatinib]
How it was run: as §1

sotrastaurin = compound: CN1CCN(c2nc(C3=C(c4c[nH]c5ccccc45)C(=O)NC3=O)c3ccccc3n2)CC1 [sotrastaurin]
How it was run: as §1

alvocidib = compound: CN1CC[C@H](c2c(O)cc(O)c3c(=O)cc(-c4ccccc4Cl)oc23)[C@H](O)C1 [alvocidib]
How it was run: as §1

Tubastatin A = compound: CN1CCc2c(c3ccccc3n2Cc2ccc(C(=O)NO)cc2)C1 [Tubastatin A]
How it was run: as §1

[6] = compound: CNC(=O)C1=CC=CC=C1NC2=NC(=NC=C2Cl)NC3=C(C=C(C=C3)N4CCOCC4)OC
How it was run: as §1

defactinib = compound: CNC(=O)c1ccc(Nc2ncc(C(F)(F)F)c(NCc3nccnc3N(C)S(C)(=O)=O)n2)cc1 [defactinib]
How it was run: as §1

[7] = compound: CNc1nc(-c2ccc3c(N)n[nH]c3c2)cc(N2C[C@@H](C(=O)NC3CCCCC3)CC[C@H]2C)n1
How it was run: as §1

encorafenib = compound: COC(=O)N[C@@H](C)CNc1nccc(-c2cn(C(C)C)nc2-c2cc(Cl)cc(NS(C)(=O)=O)c2F)n1 [encorafenib]
How it was run: as §1

[8] = compound: COC(=O)[C@H](CCSC)NC(=O)C1=C(C=C(C=C1)NC[C@H](CS)N)C2=CC=CC=C2
How it was run: as §1

alisertib = compound: COc1cc(Nc2ncc3c(n2)-c2ccc(Cl)cc2C(c2c(F)cccc2OC)=NC3)ccc1C(=O)O [alisertib]
How it was run: as §1

[9] = compound: COc1cc2nc(-c3cc(F)ccc3O)nc(N[C@@H]3CNC[C@H]3C(C)(C)O)c2cc1OC
How it was run: as §1

gefitinib = compound: COc1cc2ncnc(Nc3ccc(F)c(Cl)c3)c2cc1OCCCN1CCOCC1 [gefitinib]
How it was run: as §1

Sequence of UniProt O00221 (O00221 whole entry, looked up): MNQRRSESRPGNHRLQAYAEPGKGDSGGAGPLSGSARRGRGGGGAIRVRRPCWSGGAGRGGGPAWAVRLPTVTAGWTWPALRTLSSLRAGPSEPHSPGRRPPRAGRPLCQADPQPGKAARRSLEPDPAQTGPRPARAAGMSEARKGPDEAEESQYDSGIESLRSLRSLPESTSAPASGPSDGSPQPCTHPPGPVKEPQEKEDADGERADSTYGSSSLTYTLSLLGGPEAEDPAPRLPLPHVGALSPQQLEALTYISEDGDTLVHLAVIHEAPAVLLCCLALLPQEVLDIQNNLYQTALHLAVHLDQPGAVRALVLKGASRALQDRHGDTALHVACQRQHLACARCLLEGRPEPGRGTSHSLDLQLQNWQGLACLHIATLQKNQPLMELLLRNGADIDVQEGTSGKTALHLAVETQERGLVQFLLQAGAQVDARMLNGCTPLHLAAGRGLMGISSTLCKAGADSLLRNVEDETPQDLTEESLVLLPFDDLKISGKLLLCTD
Sequence of UniProt Q9Y217 (Q9Y217 whole entry, looked up): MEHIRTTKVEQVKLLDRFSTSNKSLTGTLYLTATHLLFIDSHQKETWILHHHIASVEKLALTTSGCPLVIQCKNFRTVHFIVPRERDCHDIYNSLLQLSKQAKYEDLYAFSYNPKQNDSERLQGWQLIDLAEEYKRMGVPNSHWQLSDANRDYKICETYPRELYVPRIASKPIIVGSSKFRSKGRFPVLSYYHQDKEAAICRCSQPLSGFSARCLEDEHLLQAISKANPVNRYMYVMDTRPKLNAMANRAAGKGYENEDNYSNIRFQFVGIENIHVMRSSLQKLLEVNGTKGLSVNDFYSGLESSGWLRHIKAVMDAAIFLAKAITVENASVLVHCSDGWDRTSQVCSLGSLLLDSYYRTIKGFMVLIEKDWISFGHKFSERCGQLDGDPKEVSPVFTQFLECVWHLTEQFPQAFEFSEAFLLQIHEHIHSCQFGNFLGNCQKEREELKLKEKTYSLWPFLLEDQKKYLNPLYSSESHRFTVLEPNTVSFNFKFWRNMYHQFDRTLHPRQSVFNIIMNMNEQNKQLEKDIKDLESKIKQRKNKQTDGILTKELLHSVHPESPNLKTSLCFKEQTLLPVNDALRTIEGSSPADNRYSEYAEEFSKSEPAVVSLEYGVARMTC
Sequence of UniProt Q9NVE7 (Q9NVE7 whole entry, looked up): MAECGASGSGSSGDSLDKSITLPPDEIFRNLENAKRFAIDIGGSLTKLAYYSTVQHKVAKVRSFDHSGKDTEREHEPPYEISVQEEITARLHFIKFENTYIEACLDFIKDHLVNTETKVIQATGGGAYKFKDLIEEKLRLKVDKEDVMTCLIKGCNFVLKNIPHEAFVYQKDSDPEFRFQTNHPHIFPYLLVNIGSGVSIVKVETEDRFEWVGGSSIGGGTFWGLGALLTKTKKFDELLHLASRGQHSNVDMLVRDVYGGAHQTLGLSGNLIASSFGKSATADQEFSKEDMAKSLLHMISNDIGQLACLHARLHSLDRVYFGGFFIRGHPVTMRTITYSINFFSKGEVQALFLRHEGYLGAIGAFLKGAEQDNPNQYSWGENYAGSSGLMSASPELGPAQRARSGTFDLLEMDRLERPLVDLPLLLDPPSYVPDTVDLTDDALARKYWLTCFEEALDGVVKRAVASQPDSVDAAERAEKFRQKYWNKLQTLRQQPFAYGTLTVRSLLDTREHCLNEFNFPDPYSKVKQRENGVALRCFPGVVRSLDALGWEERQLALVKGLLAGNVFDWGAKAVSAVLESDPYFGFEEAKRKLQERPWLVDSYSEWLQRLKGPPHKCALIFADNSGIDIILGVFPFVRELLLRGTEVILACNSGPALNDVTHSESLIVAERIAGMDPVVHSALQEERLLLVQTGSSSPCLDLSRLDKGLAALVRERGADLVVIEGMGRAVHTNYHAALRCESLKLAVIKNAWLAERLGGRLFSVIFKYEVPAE
Sequence of UniProt Q15102 (Q15102 whole entry, looked up): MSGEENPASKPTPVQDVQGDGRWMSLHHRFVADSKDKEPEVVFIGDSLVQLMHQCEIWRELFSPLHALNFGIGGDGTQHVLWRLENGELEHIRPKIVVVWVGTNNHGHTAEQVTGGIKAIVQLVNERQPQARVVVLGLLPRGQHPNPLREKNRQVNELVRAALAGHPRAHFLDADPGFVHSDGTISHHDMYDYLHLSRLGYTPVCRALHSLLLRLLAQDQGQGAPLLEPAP
Sequence of UniProt Q8NC60 (Q8NC60 whole entry, looked up): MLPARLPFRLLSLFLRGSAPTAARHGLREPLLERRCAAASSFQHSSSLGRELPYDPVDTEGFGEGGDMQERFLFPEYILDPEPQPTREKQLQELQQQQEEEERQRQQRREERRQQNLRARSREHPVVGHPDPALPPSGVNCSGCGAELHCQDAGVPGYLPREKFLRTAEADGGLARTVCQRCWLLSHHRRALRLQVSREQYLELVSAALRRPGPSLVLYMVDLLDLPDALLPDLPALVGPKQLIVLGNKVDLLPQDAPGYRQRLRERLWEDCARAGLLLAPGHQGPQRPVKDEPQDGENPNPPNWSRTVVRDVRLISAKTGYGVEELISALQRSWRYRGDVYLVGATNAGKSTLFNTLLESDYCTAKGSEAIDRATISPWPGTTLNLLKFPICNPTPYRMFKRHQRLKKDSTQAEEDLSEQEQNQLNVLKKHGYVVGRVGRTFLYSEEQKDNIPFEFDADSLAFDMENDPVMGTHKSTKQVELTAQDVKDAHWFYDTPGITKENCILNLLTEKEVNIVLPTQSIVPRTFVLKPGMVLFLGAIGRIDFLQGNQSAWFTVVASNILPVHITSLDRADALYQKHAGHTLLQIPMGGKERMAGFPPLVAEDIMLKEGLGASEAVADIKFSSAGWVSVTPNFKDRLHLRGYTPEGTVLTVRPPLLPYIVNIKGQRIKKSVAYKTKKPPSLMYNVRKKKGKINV
Sequence of UniProt O75607 (O75607 whole entry, looked up): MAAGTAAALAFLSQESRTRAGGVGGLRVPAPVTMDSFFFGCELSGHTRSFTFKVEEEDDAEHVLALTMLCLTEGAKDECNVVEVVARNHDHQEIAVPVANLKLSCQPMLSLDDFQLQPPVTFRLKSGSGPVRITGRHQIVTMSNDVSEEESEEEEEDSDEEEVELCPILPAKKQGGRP
Sequence of UniProt Q9BPX3 (Q9BPX3 whole entry, looked up): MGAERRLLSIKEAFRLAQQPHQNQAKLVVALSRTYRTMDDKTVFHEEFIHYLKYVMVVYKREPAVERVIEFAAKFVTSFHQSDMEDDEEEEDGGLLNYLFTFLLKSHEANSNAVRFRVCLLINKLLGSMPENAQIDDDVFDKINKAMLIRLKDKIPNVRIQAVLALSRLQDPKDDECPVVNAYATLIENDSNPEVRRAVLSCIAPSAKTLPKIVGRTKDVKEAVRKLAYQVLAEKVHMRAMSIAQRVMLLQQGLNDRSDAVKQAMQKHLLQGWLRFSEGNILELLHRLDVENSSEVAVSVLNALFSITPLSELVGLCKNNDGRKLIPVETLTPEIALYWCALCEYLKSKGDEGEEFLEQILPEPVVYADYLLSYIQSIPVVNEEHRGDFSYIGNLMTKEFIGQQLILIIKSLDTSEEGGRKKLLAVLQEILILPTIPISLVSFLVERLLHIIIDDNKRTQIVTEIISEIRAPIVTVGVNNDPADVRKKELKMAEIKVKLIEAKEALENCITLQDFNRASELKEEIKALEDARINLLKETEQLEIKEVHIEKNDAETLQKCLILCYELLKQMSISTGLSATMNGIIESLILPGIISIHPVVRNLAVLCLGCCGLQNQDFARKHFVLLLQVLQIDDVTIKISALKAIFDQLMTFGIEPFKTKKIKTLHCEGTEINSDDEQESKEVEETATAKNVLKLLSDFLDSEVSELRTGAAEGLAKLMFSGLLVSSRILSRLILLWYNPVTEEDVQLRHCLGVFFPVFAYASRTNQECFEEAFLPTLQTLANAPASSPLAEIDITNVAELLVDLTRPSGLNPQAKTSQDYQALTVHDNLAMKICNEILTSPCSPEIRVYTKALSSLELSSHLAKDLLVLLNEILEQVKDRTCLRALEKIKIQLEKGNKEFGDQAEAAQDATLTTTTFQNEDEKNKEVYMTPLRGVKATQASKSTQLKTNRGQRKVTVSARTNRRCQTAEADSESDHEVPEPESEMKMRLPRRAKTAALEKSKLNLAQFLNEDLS
Sequence of UniProt Q13416 (Q13416 whole entry, looked up): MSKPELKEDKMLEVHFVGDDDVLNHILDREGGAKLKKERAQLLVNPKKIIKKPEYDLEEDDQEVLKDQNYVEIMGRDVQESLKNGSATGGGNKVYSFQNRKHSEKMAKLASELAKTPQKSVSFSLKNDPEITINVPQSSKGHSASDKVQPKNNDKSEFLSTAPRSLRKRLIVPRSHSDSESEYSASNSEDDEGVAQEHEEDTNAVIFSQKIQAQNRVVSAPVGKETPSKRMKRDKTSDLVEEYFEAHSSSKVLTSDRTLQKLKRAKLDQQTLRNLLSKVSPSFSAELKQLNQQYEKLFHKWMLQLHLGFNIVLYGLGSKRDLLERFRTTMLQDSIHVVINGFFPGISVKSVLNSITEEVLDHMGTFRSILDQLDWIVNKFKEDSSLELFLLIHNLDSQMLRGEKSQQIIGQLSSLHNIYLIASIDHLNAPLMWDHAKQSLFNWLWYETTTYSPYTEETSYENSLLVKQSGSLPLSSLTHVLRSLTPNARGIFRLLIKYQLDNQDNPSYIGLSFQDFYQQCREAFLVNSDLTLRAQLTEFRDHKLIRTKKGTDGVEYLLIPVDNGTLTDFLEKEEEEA
Sequence of UniProt Q15653 (Q15653 whole entry, looked up): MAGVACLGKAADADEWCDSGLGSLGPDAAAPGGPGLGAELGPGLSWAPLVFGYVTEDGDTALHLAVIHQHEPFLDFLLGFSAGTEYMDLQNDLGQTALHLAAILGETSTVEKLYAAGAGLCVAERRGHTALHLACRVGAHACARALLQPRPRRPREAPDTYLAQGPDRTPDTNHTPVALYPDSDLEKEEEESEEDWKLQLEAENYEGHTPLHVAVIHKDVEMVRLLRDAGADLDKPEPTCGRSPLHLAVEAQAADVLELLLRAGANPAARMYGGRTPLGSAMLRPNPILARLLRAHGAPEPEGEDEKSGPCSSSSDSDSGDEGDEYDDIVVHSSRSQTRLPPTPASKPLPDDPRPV

Target | log2 fold change (vemurafenib) | log2 fold change [1] | log2 fold change (barasertib) | log2 fold change [2] | log2 fold change (volasertib) | log2 fold change [3] | log2 fold change [4] | log2 fold change [5] | log2 fold change (saracatinib) | log2 fold change (sotrastaurin) | log2 fold change (alvocidib) | log2 fold change (Tubastatin A) | log2 fold change [6] | log2 fold change (defactinib) | log2 fold change [7] | log2 fold change (encorafenib) | log2 fold change [8] | log2 fold change (alisertib) | log2 fold change [9] | log2 fold change (gefitinib)
NOA1 (UniProt Q8NC60) | 0.041 | -0.009 | 0.043 | 0.029 | -0.024 | -0.083 | -0.229 | 0.028 | 0.016 | 0.037 | -0.016 | -0.11 | 0.063 | -0.076 | 0.063 | -0.049 | -0.023 | 0.039 | 0.023 | -0.042
NCAPG (UniProt Q9BPX3) | -0.013 | 0.021 | 0.018 | -0.057 | -0.023 | 0.015 | -0.05 | -0.024 | 0.001 | -0.011 | 0.003 | -0.113 | 0.011 | 0.024 | 0.01 | -0.01 | 0.094 | 0.007 | -0.01 | 0.003
PAFAH1B3 (UniProt Q15102) | -0.008 | 0.002 | 0.119 | -0.061 | -0.067 | 0.031 | -0.04 | -0.021 | 0.013 | -0.009 | 0.005 | -0.067 | 0.019 | 0.065 | -0.017 | -0.016 | 0.212 (active) | 0.058 | -0.022 | -0.02
PANK4 (UniProt Q9NVE7) | 0.026 | 0.011 | 0.054 | -0.051 | -0.091 | 0.003 | -0.136 | 0.077 | 0.001 | 0.012 | -0.009 | -0.117 | 0.018 | 0.01 | 0.019 | -0.011 | 0.498 (active) | -0.028 | 0.013 | -0.017
ORC2 (UniProt Q13416) | 0.048 | 0.007 | 0.003 | -0.077 | -0.048 | 0.002 | -0.002 | -0.085 | 0.007 | 0.049 | 0.034 | -0.161 | 0.038 | 0.034 | -0.008 | 0.018 | 0.094 | 0.012 | -0.002 | -0.011
NEBL (UniProt O76041) | 0.034 | -0.027 | 0.066 | 0.039 | 0.014 | -0.014 | 0.29 (active) | -0.002 | -0.035 | 0.085 | 0.149 | 0.022 | -0.048 | 0.024 | 0.043 | -0.083 | 0.015 | -0.134 | -0.005 | 0
PARD3 (UniProt Q8TEW0) | 0.145 | -0.017 | -0.123 | -0.009 | -0.016 | -0.032 | -0.147 | -0.08 | 0.016 | 0.004 | -0.035 | -0.087 | -0.021 | 0.144 | -0.031 | 0.007 | 0.061 | -0.013 | 0.438 (active) | 0.04
MTMR6 (UniProt Q9Y217) | 0.038 | 0.012 | 0.018 | 0.006 | -0.024 | -0.055 | 0.217 | -0.08 | 0.024 | 0.087 | -0.034 | -0.019 | 0 | -0.042 | -0.047 | 0.028 | -0.092 | 0.022 | 0.004 | -0.053
NFKBIB (UniProt Q15653) | -0.058 | 0.041 | -0.059 | 0.099 | 0.068 | -0.054 | -0.535 (active) | 0.096 | -0.013 | -0.002 | -0.146 | -0.077 | 0.053 | -0.007 | -0.006 | 0.006 | 0.06 | 0 | -0.031 | 0.064
NNMT (UniProt P40261) | 0.024 | -0.036 | -0.059 | 0.008 | 0.056 | 0.015 | -0.062 | 0.03 | -0.043 | 0.021 | -0.001 | -0.03 | 0 | -0.049 | -0.086 | 0.043 | -0.317 (active) | 0 | 0.009 | 0.004
MRPS18A isoform 2 (UniProt Q9NVS2) | 0.073 | 0.03 | 0.037 | 0.073 | -0.019 | -0.04 | 0.306 (active) | -0.121 | -0.042 | 0.036 | 0.18 | -0.047 | -0.156 | -0.024 | 0.106 | 0.029 | -0.037 | 0.041 | -0.017 | 0.008
OGFR (UniProt Q9NZT2) | -0.033 | 0.025 | 0.003 | -0.012 | -0.067 | 0.004 | 0.12 | -0.039 | 0.022 | 0.053 | 0.022 | -0.089 | 0.002 | -0.015 | -0.03 | 0.02 | 0.089 | -0.003 | -0.003 | -0.004
NPM3 (UniProt O75607) | 0.052 | 0.03 | -0.065 | 0.058 | -0.015 | -0.007 | -0.376 (active) | 0.158 | -0.023 | 0.025 | -0.04 | 0.015 | -0.017 | 0.062 | 0.011 | 0.012 | 0.028 | -0.002 | 0.023 | -0.015
MSH6 (UniProt P52701) | 0.024 | 0.028 | 0.021 | -0.109 | -0.061 | 0.044 | -0.035 | -0.041 | -0.003 | 0.047 | -0.021 | -0.17 | 0.009 | 0.012 | -0.032 | 0.019 | 0.105 | 0.003 | -0.011 | -0.023
NONO (UniProt Q15233) | -0.005 | 0.018 | -0.006 | -0.032 | -0.049 | 0 | 0.076 | -0.043 | 0.004 | -0.015 | 0.049 | -0.126 | 0.04 | -0.01 | 0.014 | 0.011 | 0.102 | 0.026 | -0.004 | 0.007
NFKBIE (UniProt O00221) | 0.046 | 0.051 | 0.174 | 0.081 | -0.106 | -0.024 | -0.07 | -0.045 | -0.123 | -0.025 | -0.068 | 0.029 | 0.055 | 0.054 | 0.013 | 0.038 | -0.14 | 0.047 | -0.03 | 0.014
